Inconclusive results are not listed. Calls of active or inactive are those of the source.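 The calls were made as follows, unless noted: active = compounds whose dose series gives a full or clear partial fitted curve of increased nuclear translocation; inconclusive = weak partial curve or effect only at the top dose; inactive = no dose-dependent translocation response.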
Target: Glucocorticoid receptor (Homo sapiens) (UniProt P04150)
Assay: GR-GFP Redistribution (AID 450); also: potency is read from the fitted curve at half-maximal effect
Settings: U2OS GR-GFP nuclear translocation, laser cytometry, 2 h; series mostly up to 20.6 µM

Chain of Glucocorticoid receptor (Homo sapiens) (P04150 whole entry, looked up): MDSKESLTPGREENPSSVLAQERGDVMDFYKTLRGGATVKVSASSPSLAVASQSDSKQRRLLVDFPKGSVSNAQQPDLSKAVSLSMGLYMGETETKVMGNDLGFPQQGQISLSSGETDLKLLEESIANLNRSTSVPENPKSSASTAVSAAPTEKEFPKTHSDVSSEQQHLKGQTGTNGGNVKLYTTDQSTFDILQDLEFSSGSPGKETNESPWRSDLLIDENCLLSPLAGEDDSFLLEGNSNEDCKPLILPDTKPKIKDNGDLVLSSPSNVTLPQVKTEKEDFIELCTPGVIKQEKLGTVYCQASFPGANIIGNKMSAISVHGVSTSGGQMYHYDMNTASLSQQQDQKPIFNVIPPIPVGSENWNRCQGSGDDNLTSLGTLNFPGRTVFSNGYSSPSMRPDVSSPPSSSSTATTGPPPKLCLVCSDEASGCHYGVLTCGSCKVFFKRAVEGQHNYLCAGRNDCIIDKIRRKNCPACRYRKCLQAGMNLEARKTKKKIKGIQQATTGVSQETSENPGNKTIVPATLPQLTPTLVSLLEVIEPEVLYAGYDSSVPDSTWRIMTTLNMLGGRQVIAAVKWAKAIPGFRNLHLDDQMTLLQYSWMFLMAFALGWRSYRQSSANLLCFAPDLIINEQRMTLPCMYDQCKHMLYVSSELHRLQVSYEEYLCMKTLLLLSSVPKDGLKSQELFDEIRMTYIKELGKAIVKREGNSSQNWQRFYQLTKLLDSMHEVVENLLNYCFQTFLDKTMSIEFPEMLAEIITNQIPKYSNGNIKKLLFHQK

Potency, inactive:
CCOC(=O)CSc1nc(N)c(C#N)c(-c2ccc(OC)cc2)c1C#N > 20.6 µM
Cc1nc(N2CCN(Cc3ccccc3)CC2)c(C#N)c2c1COC(C)(C)C2 > 20.6 µM
CNC(=O)Nc1cccc(NC(=O)NC)n1 > 20.6 µM
CCCCNC(=O)C(C#N)c1nc2ccccc2nc1N1CCN(Cc2ccc3c(c2)OCO3)CC1 (centres undefined) > 20.6 µM
CC1(C)Cc2c(C#N)c(OCC(=O)c3ccccc3)nc(-c3ccoc3)c2CO1 > 20.6 µM
CCCCCCCCCC(=O)N[C@@H](CN1CCOCC1)[C@@H](O)c1ccccc1 > 46 µM
CCCCCCCCCCCCCCCCCC(=O)NC[C@@H](COP(=O)([O-])OCC[N+](C)(C)C)OCC > 46 µM
N#Cc1cc(Oc2cccc3cccnc23)c(-n2nnc3ccccc32)cc1C#N > 20.6 µM
CCCc1cc(Nc2c(C)n(C)n(-c3ccccc3)c2=O)n2c(nc3ccccc32)c1C#N > 20.6 µM
C[C@]12CC[C@@H]3c4ccc(O)cc4CC[C@H]3[C@@H]1CC[C@@H]2OC(=O)CCC(=O)O > 20.6 µM
C(=N\n1cnnc1)/c1ccccn1 > 20.6 µM
CCOC(=O)CSC1=C(C#N)C(=O)NC(c2ccc(OC)c(OC)c2)S1 (centres undefined) > 20.6 µM
COc1ccc(CCCNC(=O)CC#N)cc1OC > 20.6 µM
CN(C)CCCOC(=O)c1ccc(Cl)cc1Cl > 20.6 µM
Cn1c(OCc2cccnc2)nc2c1c(=O)n(Cc1ccc(Br)cc1)c(=O)n2C > 20.6 µM
CCC(=O)Oc1ccc(C(CC)C(CC)c2ccc(OC(=O)CC)cc2)cc1 (centres undefined) > 20.6 µM
CSC1=C(C#N)C(c2ccc(C)s2)CC(=O)N1 (centres undefined) > 20.6 µM
CCCc1nc(NC2CCCCC2)c(C#N)c2c1COC(C)(C)C2 > 20.6 µM
COc1ccc(-c2nn3c(COc4ccccc4)nnc3s2)cc1OC > 20.6 µM
CC1(C)Cc2c(C#N)c(NCC3CCCO3)nc(-c3ccco3)c2CO1 (centres undefined) > 20.6 µM

Target: Glucocorticoid receptor (Homo sapiens) (UniProt P04150)
Assay: GR-EFC Redistribution (AID 451; calls by dose curve; also: potency is read from the fitted curve at half-maximal effect)
Settings: CHO-K1 GR-EFC translocation, beta-gal luminescence, 2 h
How it was run: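 Translocation of GR-ED fusion to nuclear EA restores b-gal, read by luminescence after 1 h room-temperature detection. Engineered CHO-K1 biosensor cells, 1,000/well, exposed 2 h at 37 C to titrations up to 46 uM final.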

Potency, inactive:
CN(C)CCCO[C@H]1[C@H]([C@H](O)CO)O[C@H]2OC(C)(C)O[C@@H]21 > 46 µM
CC[C@H](C)[C@@H]1O[C@]2(CC[C@@H]1C)C[C@H]1C[C@H](CC=C(C)[C@@H](O[C@@H]3C[C@H](OC)[C@H](O[C@@H]4C[C@H](OC)[C@H](O)[C@H](C)O4)[C@H](C)O3)[C@@H](C)C=CC=C3CO[C@@H]4[C@@H](O)C(C)=C[C@@H](C(=O)O1)[C@]34O)O2 > 20.6 µM
CCCCCCCCCC(=O)N[C@@H](CN1CCOCC1)[C@@H](O)c1ccccc1 > 46 µM
CCCCCCCCCCCCCCCCCC(=O)NC[C@@H](COP(=O)([O-])OCC[N+](C)(C)C)OCC > 46 µM

Target: 3',5'-cyclic-AMP phosphodiesterase 4B (Homo sapiens) (UniProt Q07343)
Assay: qHTS Assay for Inhibitors of PDE-IV (AID 607; active = well fitted activation curve with a large enough effect in the main read-out, with a control signal flat, not every such curve was filed as active; also: % of control where 0% means no effect)
Settings: HEK293 ACTOne CNG channel cells, membrane potential fluorescence; series mostly up to 22.9 µM
How it was run: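 HEK293 ACTOne cells with CNG channel (1000/well), endogenous PDE4; membrane potential dye, compounds up to 22.9 uM final. Fluorescence Ex 535/Em 590; RO 20-1724 (100 uM final) as reference.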

Chain of 3',5'-cyclic-AMP phosphodiesterase 4B (Homo sapiens) (Q07343 whole entry, looked up): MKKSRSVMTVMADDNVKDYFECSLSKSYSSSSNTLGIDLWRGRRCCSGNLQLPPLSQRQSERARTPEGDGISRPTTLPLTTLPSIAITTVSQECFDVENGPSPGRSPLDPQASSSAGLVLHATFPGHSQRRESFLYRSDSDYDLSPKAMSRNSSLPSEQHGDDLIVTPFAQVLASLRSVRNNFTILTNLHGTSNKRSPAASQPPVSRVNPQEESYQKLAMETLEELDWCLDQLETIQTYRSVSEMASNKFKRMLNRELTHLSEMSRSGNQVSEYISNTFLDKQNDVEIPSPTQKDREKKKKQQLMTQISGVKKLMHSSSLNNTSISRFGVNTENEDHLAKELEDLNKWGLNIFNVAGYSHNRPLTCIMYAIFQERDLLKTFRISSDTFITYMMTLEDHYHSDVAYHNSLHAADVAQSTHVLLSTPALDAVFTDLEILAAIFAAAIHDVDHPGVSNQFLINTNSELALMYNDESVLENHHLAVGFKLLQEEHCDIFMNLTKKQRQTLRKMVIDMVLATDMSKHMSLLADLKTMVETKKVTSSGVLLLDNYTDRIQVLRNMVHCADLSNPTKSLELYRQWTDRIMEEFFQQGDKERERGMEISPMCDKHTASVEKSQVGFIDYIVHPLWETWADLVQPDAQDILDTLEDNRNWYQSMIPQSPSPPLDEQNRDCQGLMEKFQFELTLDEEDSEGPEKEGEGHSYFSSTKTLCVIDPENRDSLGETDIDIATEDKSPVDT

Potency, inactive:
CN(C)CCCO[C@H]1[C@H]([C@H](O)CO)O[C@H]2OC(C)(C)O[C@@H]21
CC[C@H](C)[C@@H]1O[C@]2(CC[C@@H]1C)C[C@H]1C[C@H](CC=C(C)[C@@H](O[C@@H]3C[C@H](OC)[C@H](O[C@@H]4C[C@H](OC)[C@H](O)[C@H](C)O4)[C@H](C)O3)[C@@H](C)C=CC=C3CO[C@@H]4[C@@H](O)C(C)=C[C@@H](C(=O)O1)[C@]34O)O2
CCCCCCCCCC(=O)N[C@@H](CN1CCOCC1)[C@@H](O)c1ccccc1
CCCCCCCCCCCCCCCCCC(=O)NC[C@@H](COP(=O)([O-])OCC[N+](C)(C)C)OCC

Target: Guanine nucleotide-binding protein G(i) subunit alpha-1 (Homo sapiens) (UniProt P63096)
Assay: qHTS Assay for Inhibitors of RGS12 GoLoco Motif Activity (Green Fluorophore) (AID 879; active = well fitted curve in the direction sought with a large enough effect; an effect the other way counts as inactive or inconclusive;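 also: 0% = labeled peptide with Gαi1 and full inhibition = labeled peptide alone without protein; negative values mean loss of peptide binding seen as reduced polarization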)
Settings: Galphai1/FITC-RGS12 GoLoco peptide, fluorescence polarization; series mostly up to 57.1 µM
How it was run: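 A drop in FITC polarization marked displacement of the FITC-tagged RGS12 GoLoco peptide (10 nM) from Gαi1 (50 nM). Compounds were incubated 10 min at room temperature in Tris pH 7.5 buffer containing 150 mM NaCl, 0.1 mM GDP and 0.05% NP40; unlabeled peptide titration served as control.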

Chain of Guanine nucleotide-binding protein G(i) subunit alpha-1 (Homo sapiens) (P63096 whole entry, looked up): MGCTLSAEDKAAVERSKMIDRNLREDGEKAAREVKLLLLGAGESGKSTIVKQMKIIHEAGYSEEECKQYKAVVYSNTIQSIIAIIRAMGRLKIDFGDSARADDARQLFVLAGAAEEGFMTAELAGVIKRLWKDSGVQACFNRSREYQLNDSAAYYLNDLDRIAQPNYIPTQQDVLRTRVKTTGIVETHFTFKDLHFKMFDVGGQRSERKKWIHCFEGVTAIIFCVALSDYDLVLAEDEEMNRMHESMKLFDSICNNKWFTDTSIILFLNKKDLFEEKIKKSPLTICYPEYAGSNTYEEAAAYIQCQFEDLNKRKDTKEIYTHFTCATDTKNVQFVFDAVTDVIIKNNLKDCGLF

outcome, inactive:
CN(C)CCCO[C@H]1[C@H]([C@H](O)CO)O[C@H]2OC(C)(C)O[C@@H]21
CCCCCCCCCC(=O)N[C@@H](CN1CCOCC1)[C@@H](O)c1ccccc1
CCCCCCCCCCCCCCCCCC(=O)NC[C@@H](COP(=O)([O-])OCC[N+](C)(C)C)OCC

Tested on: not listed separately
Assay: qHTS Assay for Identification of Small Molecule Agonists for Hypoxia Response Element Signaling Pathway (AID 914; active = well fitted activation curve with a large enough effect in the signal ratio, with a control signal flat, not every such curve was filed as active; the % refers to the signal ratio; also: potency is read from the fitted curve at half-maximal effect; as to activation: % of control where 0% means no effect)
Settings: ME-180 (cervical carcinoma) HRE-bla reporter, beta-lactamase ratio, CoCl2, 17 h; activation: hits give high values
How it was run: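 A beta-lactamase reporter under hypoxia response element control in ME-180 cells served as the system. Compound titrations plus EC50 CoCl2 ran 17 h at 37 degrees Celsius; AC50 values were fitted from %Activity.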

Potency, active:
Cc1ccc(CNC(=O)c2cc3c(=O)n4ccccc4nc3n(CC3CCCO3)c2=N)cc1 (centres undefined) 7.94 µM
CCOC(=O)C(O)(C1C(=O)CC(C)(C)CC1=O)C(F)(F)F (centres undefined) 10 µM

activation, inactive:
COc1ccc(CCCNC(=O)CC#N)cc1OC 5.59%
COc1ccc(-c2nn3c(COc4ccccc4)nnc3s2)cc1OC -19.3%
CC1(C)Cc2c(C#N)c(NCC3CCCO3)nc(-c3ccco3)c2CO1 (centres undefined) 25.9%

Target: Muscarinic acetylcholine receptor M1 (Rattus norvegicus) (UniProt P08482)
Assay: qHTS Assay for Antagonists of Acetylcholine Muscarinic M1 Receptor: Kinetic Measurement of Intracellular Calcium Response (AID 943; active = well fitted curve in the direction sought with a large enough effect; an effect the other way counts as inactive or inconclusive; also: nearly all actives have a fitted effect of over 75% in size; also: potency is read from the fitted curve at half-maximal effect)
Settings: M1-expressing cells, kinetic intracellular calcium fluorescence; series mostly up to 35.3 µM
How it was run: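 Antagonism measured as reduction of carbachol-evoked (EC80, 100 nM final) calcium flux in rat M1-CHO cells after 10 min compound exposure. Fluo-4 signal read kinetically; ratio of maximal to basal fluorescence.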

Chain of Muscarinic acetylcholine receptor M1 (Rattus norvegicus) (P08482 whole entry, looked up): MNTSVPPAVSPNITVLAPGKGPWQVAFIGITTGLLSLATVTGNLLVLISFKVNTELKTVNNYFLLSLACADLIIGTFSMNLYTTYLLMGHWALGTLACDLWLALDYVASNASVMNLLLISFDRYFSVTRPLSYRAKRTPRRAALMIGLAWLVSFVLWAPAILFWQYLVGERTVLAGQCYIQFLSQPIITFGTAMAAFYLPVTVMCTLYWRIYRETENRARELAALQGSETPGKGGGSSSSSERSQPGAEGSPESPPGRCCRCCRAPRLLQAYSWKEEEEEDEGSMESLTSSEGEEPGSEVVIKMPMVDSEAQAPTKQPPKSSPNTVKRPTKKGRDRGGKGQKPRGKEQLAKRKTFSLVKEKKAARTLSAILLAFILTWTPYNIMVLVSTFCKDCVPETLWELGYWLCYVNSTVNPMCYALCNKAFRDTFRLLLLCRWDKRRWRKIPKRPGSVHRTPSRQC

Potency, inactive:
CN(C)CCCO[C@H]1[C@H]([C@H](O)CO)O[C@H]2OC(C)(C)O[C@@H]21
CCCCCCCCCC(=O)N[C@@H](CN1CCOCC1)[C@@H](O)c1ccccc1

Potency, active:
CCCCCCCCCCCCCCCCCC(=O)NC[C@@H](COP(=O)([O-])OCC[N+](C)(C)C)OCC 7.08 µM

— PubChem BioAssay (NCATS)
